Here are results for 40 molecules from PubChem BioAssay (Tox21).

Inconclusive results are not listed. Unmarked numbers belong to inactive results. Active and inactive are the calls of the source. Calls follow the shape of the dose curve; as a rule, active = well fitted cell-killing curve with a large enough effect in the repeat runs; inconclusive = weak or mixed curves, or effect the other way; inactive = flat fitted curve, though single readings scatter.
% is scaled to controls: 0 for no effect and ±100 for the full control effect; potency is read from the fitted curve at half-maximal effect.

This test can be described thus: qHTS assay to identify small molecule antagonists of the estrogen receptor alpha (ER-alpha) signaling pathway using the BG1 cell line in the presence of 0.1 nM 17-beta-estradiol - cell viability counter screen (AID 1259241). Also: nearly all actives have a fitted effect of over 40% in size. The conditions noted are these: VM7Luc4E2 (BG1) viability, CellTiter-Fluor protease, 22 h, 0.1 nM estradiol agonist added; series mostly up to 92.4 µM; activity change, negative = cytotoxicity: at the top concentration. From the text: National Center for Advancing Translational Sciences [NCATS]
NIH Chemical Genomics Center [NCGC]
U.S. Environmental Protection Agency [EPA]
National Institutes of Environmental Health Sciences [NIEHS]
National Toxicology Program [NTP]
U.S. Food and Drug Administration [FDA]
Estrogen receptor (ER), a member of the nuclear hormone receptor plays an important role in development, metabolic homeostasis and reproduction. Two subtypes of ER, ER-alpha and ER-beta, have similar expression patterns with some uniqueness in both types. Endocrine disrupting chemicals (EDCs) and their interactions with steroid hormone receptors like ER causes disruption of normal endocrine function. Therefore, it is important to understand the effect of environmental chemicals in ER signaling pathway. For identifying ER antagonists, VM7Luc4E2 cell line was used to screen against Tox21 compound libraries.
VM7Luc4E2 cell line (provided by Denison MS, University of California) endogenously express full-length ER-alpha and is stably transfected with a plasmid containing four estrogen responsive elements (ERE) upstream of a luciferase reporter gene. The current screening for identification of ER-alpha inhibitors against Tox21 compound libraries used lower concentration (0.1 nM) of 17beta-Estradiol as a stimulator. The cytotoxicity of the Tox21 compound libraries against VM7Luc4E2 cell line was tested by measuring live-cell protease activity using CellTiter-Fluor assay in the same wells.
Tox21 Assay Protocol Summary:
VM7Luc4E2 cells were cultured in phenol red free assay medium containing 10% charcoal stripped FBS for 5 days prior to the assay. The cells were dispensed at 4,000 cells/well in 4 uL of assay medium into white wall/solid-bottom 1536-well plates (Corning Life Sciences, Corning, NY) using a Multidrop Combi (ThermoFisher Scientific, Waltham, MA) dispenser. After the assay plates were incubated at 37C and 5% CO2 for 24 hr, 23 nL of compounds dissolved in DMSO, positive controls or DMSO only was transferred to the assay plates by a Pintool station (Kalypsys, San Diego, CA). The transfer of compounds was followed by the addition of 1 uL of 0.1 nM (final concentration) agonist (17beta-Estradiol)/assay medium using a Flying Reagent Dispenser (FRD, Aurora Discovery, San Diego, CA). The plates were incubated at 37C and 5% CO2 for 22 hr. For cytotoxicity assay, 1 uL of CellTiter-Fluor reagent (Promega Corporation, Madison, WI) was added to each well using the FRD and after 30 min incubation at 37C and 5% CO2, The fluorescence intensity was measured using ViewLux plate reader (PerkinElmer, Shelton, CT).
(In general: In qHTS, concentration-response curves come from the screen itself.)
Consider `CCn1c2ccccc2c2ccccc21`, for which the “activity change, negative = cytotoxicity” value is -3.29%.

As for `O=C(CCCCCCCCc1cccnc1)N1CCC(C=C(c2ccccc2)c2ccccc2)CC1`, the “activity change, negative = cytotoxicity” value is -2.47%.

Consider `C1CCSC1`, for which the “activity change, negative = cytotoxicity” value is -3.5%.

For the molecule `O=C1OC(O)C(C(Cl)Cl)=C1Cl` (stereo not given), the “activity change, negative = cytotoxicity” value was -1.65%.

`COc1cc(OC)nc(NC(=O)NS(=O)(=O)Nc2ccccc2C(=O)N(C)C)n1`: the “activity change, negative = cytotoxicity” value was -4.06%.

On to `Cc1cccc2c1ccc1ccccc12`, for which the “activity change, negative = cytotoxicity” value is -2.4%.

Regarding `CN(C)CCOc1ccc(/C(=C(/CCCl)c2ccccc2)c2ccccc2)cc1`, the “activity change, negative = cytotoxicity” value was -0.12%.

Regarding `CCCCCCCCCCCCCCCCCCNC(=O)OC1CCN(C(=O)OC[C@H](COC(=O)N(Cc2cccc[n+]2CC)C(=O)c2ccccc2OC)OC)CC1`, the “activity change, negative = cytotoxicity” value was -24% [at 42.5 µM].

As to `Cc1ccc(C2OC[C@@H]3OC(c4ccc(C)cc4)O[C@H]([C@H](O)CO)[C@@H]3O2)cc1` (stereo not given in full), the “activity change, negative = cytotoxicity” value is -3.58%.

For the molecule `CC(C)C(=O)C(C)C`, the “activity change, negative = cytotoxicity” value is 5.56%.

For `COc1cccc(-c2ccc(/C=C\CN3CCCCCC3)cc2Cl)c1`, the “activity change, negative = cytotoxicity” value was -21.4%.

As to `CCNc1nc(NC(C)(C)C)nc(OC)n1`, the “activity change, negative = cytotoxicity” value was 1.91%.

`Clc1cccc(Cl)n1`: the “activity change, negative = cytotoxicity” value was -0.936%.

In the case of `CCN(CC)c1ccc2c(c1)Oc1cc(N(CC)CC)ccc1C21OC(=O)c2ccccc21`, the Potency was 5.96 µM (active).

`CC(C)c1ccc2sc3ccccc3c(=O)c2c1`: the “activity change, negative = cytotoxicity” value was 7.78%.

As to `CN1CC[C@H](c2c(O)cc(O)c3c(=O)cc(-c4ccccc4Cl)oc23)[C@H](O)C1`, the “activity change, negative = cytotoxicity” value is -22.5% [at 42.5 µM].

With `CC1=CC[C@@H](C(C)(C)O)CC1`, the “activity change, negative = cytotoxicity” value was 1.84%.

Consider `c1ccc(-c2ccccc2-c2ccccc2)cc1`, for which the “activity change, negative = cytotoxicity” value is -22.8%.

Turning to `CC/C=C\C/C=C\C/C=C\CCCCCCCC(=O)OC`, the “activity change, negative = cytotoxicity” value was -11.1%.

For the molecule `CCC(O)CO` (stereo not given), the “activity change, negative = cytotoxicity” value was 5.72%.

Turning to `O=C(Nc1ccc([N+](=O)[O-])cc1)Nc1ccc([N+](=O)[O-])cc1` (tested in a mixture with another compound), the “activity change, negative = cytotoxicity” value is 3.49% [at 42.5 µM].

On to `Oc1ccc2c(c1)CCC2`, for which the “activity change, negative = cytotoxicity” value is 1.98%.

As to `C/C(=N\[Si](C)(C)C)O[Si](C)(C)C`, the “activity change, negative = cytotoxicity” value was -0.362%.

For the molecule `Oc1cccc2c(O)cccc12`, the Potency is 68.6 µM (active).

Regarding `Brc1cc(Br)cc(Br)c1`, the “activity change, negative = cytotoxicity” value is -3.92%.

Turning to `CCc1cccc(CC)c1`, the “activity change, negative = cytotoxicity” value was 1.18%.

For `N#Cc1ccc(C/C(=N/NC(=O)Nc2ccc(OC(F)(F)F)cc2)c2cccc(C(F)(F)F)c2)cc1`, the “activity change, negative = cytotoxicity” value is -0.541%.

On to `CCc1cccc(C)c1N(C(=O)CS(=O)(=O)O)C(C)COC` (stereo not given), for which the “activity change, negative = cytotoxicity” value was -10.4%.

For `C=CC(=O)OCC(Br)CBr` (stereo not given), the “activity change, negative = cytotoxicity” value is -3.78%.

Consider `CCOC(=O)[C@H](C)O`, for which the “activity change, negative = cytotoxicity” value is 7.54%.

In the case of `NC(=O)c1ccccc1Cl`, the “activity change, negative = cytotoxicity” value is -13.5%.

Turning to `[Cl][Eu]([Cl])[Cl]`, the “activity change, negative = cytotoxicity” value is 7.88%.

Take `O=C(O)CN(CCCN(CC(=O)O)CC(=O)O)CC(=O)O`: the activity change, negative = cytotoxicity is 0.536% [at 19 µM].

For `O[Si](c1ccccc1)(c1ccccc1)c1ccccc1`, the “activity change, negative = cytotoxicity” value is 4.76%.

Consider `N#CCCOCCC#N`, for which the “activity change, negative = cytotoxicity” value is -11.8%.

Turning to `SC1CCCCC1`, the “activity change, negative = cytotoxicity” value is 5.43%.

On to `Clc1ccc2c(Cl)ccnc2c1`, for which the “activity change, negative = cytotoxicity” value is 3.89%.

For the molecule `CN1CCN(CCCN2c3ccccc3Sc3ccc(C(F)(F)F)cc32)CC1`, the “activity change, negative = cytotoxicity” value is -6.11% [at 42.5 µM].

In the case of `Cc1cc(C)c(O)c(C(C)(C)C)c1`, the “activity change, negative = cytotoxicity” value was 0%.

For the molecule `O=c1[nH]cccc1O`, the “activity change, negative = cytotoxicity” value was -4.62%.
